# Experimental data as given in article PMC7862700, “An all-to-all approach to the identification of sequence-specific readers for epigenetic DNA modifications on cytosine”.
# Assays:
# Test in all cases: DAPPL (digital affinity profiling via proximity ligation, sequencing); 10 mM Tris-HCl pH 7.5, 50 mM NaCl, 1 mM DTT, 4% glycerol, room temperature, 30 min; GST-TFs on glutathione beads, 16-mer random dsDNA library, 0.1% formaldehyde crosslink after washing; high values mean tight binding
# FLI1 = target: T1, FLI1 (Homo sapiens, UniProt Q01543 1-452); conditions: protein: recombinant; tags: N-terminal GST; dsDNA, one strand shown
# T1 sequence: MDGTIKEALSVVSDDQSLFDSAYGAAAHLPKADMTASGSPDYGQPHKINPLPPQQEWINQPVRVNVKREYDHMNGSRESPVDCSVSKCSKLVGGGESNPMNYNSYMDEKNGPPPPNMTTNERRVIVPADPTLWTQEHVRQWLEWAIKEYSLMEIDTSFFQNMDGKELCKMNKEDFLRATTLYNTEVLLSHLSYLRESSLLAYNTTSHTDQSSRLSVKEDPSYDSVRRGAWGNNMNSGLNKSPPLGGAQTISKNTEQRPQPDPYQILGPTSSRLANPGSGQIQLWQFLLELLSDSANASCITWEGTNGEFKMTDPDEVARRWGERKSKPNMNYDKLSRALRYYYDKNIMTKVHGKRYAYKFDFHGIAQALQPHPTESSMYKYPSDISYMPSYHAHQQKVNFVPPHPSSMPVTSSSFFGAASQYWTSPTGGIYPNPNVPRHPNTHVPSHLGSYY
# How it was run: (§1)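 GST fusions of human transcription factors were expressed in yeast and captured with glutathione beads. Once given DNA barcodes and pooled alongside a tag-only sample, they were incubated for 30 min at room temperature with 200 nmole of a random double-stranded 16-mer DNA library in Tris/NaCl/DTT/glycerol buffer, then washed, crosslinked (0.1% formaldehyde), proximity-ligated, PCR-amplified and sequenced on an Illumina NextSeq500. The binding signal of each hexamer is its read frequency for a factor divided by its frequency for the tag-only sample.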
# ELK1 = target: T2, ELK1 (Homo sapiens, UniProt P19419 1-428); conditions: protein: recombinant; tags: N-terminal GST; dsDNA, one strand shown
# T2 sequence: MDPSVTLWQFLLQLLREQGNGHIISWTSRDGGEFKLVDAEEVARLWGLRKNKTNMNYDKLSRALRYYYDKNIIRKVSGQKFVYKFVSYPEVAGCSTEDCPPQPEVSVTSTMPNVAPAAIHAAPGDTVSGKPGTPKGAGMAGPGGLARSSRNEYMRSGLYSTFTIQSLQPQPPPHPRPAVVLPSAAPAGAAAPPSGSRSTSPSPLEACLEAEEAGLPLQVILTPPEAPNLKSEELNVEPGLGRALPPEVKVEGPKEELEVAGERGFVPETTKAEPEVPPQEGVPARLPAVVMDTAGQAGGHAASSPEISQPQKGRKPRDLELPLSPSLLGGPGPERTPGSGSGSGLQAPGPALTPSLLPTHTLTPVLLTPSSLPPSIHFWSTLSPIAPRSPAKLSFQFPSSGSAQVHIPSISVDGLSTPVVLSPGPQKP
# How it was run: as §1
# GABPA = target: T3, GABPA (Homo sapiens, UniProt Q06546 1-454); conditions: protein: recombinant; tags: N-terminal GST; dsDNA, one strand shown
# T3 sequence: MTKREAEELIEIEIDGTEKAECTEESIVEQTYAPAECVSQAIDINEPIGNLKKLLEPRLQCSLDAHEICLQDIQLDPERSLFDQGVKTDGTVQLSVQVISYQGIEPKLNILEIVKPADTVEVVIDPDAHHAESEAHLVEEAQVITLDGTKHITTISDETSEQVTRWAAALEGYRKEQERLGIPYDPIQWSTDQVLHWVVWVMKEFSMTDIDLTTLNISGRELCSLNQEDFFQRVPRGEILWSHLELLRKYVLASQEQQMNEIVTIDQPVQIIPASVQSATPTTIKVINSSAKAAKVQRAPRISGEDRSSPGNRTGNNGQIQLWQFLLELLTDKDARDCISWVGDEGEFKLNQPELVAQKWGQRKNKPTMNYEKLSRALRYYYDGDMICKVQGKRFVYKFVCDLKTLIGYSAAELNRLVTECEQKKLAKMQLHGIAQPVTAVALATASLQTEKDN
# How it was run: as §1
# ERG = target: T4, ERG (Homo sapiens, UniProt P11308 1-479); conditions: protein: recombinant; tags: N-terminal GST; dsDNA, one strand shown
# T4 sequence: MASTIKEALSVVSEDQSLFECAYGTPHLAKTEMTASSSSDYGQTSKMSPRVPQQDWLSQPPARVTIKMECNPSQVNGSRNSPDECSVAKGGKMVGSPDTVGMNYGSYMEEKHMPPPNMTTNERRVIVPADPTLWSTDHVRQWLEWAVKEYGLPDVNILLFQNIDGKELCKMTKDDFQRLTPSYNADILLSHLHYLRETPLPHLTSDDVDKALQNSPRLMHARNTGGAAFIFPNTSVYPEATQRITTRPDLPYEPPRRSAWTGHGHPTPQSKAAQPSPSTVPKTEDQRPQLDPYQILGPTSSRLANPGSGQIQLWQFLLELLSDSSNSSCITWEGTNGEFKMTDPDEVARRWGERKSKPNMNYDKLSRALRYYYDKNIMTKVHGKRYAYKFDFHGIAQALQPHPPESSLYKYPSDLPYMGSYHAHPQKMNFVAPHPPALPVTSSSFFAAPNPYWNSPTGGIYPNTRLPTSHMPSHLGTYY
# How it was run: as §1
# ELF1 = ELF1 (Homo sapiens, UniProt P32519 1-619); conditions: protein: recombinant; tags: N-terminal GST; dsDNA, one strand shown
# Sequence of ELF1 (P32519 whole entry): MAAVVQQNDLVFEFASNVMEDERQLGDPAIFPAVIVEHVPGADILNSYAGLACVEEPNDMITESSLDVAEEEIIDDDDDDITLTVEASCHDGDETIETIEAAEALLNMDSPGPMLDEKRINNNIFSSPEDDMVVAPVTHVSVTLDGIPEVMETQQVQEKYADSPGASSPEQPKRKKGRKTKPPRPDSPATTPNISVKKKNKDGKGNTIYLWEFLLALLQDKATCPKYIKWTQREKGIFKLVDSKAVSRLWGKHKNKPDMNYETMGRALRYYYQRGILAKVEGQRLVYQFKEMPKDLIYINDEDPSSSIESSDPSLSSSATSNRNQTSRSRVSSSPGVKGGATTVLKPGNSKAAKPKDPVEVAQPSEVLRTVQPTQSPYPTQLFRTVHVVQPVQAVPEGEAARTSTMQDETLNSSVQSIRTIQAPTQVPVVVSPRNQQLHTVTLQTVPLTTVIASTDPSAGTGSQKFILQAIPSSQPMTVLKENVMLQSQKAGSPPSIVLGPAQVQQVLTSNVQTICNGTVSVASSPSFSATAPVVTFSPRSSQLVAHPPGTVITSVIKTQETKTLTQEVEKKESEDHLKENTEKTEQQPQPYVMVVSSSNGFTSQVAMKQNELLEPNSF
# How it was run: as §1
# EHF = target: T5, EHF (Homo sapiens, UniProt Q9NZC4 1-300); conditions: protein: recombinant; tags: N-terminal GST; dsDNA, one strand shown
# T5 sequence: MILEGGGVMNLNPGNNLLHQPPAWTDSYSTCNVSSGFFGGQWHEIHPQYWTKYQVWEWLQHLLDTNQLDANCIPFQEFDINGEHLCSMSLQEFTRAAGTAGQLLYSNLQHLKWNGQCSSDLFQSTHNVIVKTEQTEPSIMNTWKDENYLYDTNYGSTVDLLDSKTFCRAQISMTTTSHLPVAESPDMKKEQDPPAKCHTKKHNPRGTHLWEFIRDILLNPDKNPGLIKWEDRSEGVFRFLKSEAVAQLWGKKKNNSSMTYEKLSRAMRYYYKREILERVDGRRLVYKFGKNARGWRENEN
# How it was run: as §1
# SPI1 = SPI1 (Homo sapiens, UniProt P17947 1-270); conditions: protein: recombinant; tags: N-terminal GST; dsDNA, one strand shown
# How it was run: as §1
# SPIB = SPIB (Homo sapiens, UniProt Q01892 1-262); conditions: protein: recombinant; tags: N-terminal GST; dsDNA, one strand shown
# Sequence of SPIB (Q01892 whole entry): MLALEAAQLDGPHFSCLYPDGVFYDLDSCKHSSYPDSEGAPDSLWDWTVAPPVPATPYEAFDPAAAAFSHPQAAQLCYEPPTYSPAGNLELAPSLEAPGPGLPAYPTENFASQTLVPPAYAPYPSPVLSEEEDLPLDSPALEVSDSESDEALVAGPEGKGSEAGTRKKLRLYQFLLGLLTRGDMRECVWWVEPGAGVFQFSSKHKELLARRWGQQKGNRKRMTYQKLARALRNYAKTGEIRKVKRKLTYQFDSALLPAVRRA
# How it was run: as §1
# ELK3 = target: T6, ELK3 (Homo sapiens, UniProt P41970 1-407); conditions: protein: recombinant; tags: N-terminal GST; dsDNA, one strand shown
# T6 sequence: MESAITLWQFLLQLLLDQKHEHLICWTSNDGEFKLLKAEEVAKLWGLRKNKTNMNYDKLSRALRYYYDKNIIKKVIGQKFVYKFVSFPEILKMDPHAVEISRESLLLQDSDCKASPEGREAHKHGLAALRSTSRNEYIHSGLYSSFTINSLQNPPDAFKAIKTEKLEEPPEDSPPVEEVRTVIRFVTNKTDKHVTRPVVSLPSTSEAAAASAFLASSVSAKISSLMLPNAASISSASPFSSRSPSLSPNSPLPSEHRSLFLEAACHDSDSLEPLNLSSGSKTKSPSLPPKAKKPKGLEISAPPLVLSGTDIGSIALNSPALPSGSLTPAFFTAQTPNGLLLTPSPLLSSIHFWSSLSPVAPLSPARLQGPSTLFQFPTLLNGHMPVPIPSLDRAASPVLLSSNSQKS
# How it was run: as §1
# FEV = target: T7, FEV (Homo sapiens, UniProt Q99581 1-238); conditions: protein: recombinant; tags: N-terminal GST; dsDNA, one strand shown
# T7 sequence: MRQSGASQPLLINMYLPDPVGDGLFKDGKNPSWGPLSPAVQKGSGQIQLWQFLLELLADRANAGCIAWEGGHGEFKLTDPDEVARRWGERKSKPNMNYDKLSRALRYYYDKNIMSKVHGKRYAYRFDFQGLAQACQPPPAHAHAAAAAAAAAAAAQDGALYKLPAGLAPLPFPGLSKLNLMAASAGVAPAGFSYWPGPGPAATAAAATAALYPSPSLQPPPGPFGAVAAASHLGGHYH
# How it was run: as §1
# ETV5 = ETV5 (Homo sapiens, UniProt P41161 1-510); conditions: protein: recombinant; tags: N-terminal GST; dsDNA, one strand shown
# Sequence of ETV5 (P41161 whole entry): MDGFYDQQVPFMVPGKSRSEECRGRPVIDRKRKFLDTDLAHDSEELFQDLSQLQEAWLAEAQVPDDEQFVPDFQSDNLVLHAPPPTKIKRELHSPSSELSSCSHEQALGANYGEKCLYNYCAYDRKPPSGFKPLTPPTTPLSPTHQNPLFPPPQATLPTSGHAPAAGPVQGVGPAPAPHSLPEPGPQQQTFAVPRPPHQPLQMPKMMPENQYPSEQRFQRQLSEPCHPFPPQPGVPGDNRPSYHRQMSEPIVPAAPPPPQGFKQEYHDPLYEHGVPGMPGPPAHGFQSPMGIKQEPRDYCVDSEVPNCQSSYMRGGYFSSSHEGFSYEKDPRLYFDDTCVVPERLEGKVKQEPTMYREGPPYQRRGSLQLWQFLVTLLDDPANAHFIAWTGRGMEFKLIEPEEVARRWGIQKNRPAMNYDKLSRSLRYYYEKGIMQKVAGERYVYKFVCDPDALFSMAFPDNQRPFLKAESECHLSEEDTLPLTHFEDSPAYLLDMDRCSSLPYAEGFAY
# How it was run: as §1
# HSF1 = HSF1 (Homo sapiens, UniProt Q00613 1-529); conditions: protein: recombinant; tags: N-terminal GST; chain copies: 3; dsDNA, one strand shown
# Sequence of HSF1 (Q00613 whole entry): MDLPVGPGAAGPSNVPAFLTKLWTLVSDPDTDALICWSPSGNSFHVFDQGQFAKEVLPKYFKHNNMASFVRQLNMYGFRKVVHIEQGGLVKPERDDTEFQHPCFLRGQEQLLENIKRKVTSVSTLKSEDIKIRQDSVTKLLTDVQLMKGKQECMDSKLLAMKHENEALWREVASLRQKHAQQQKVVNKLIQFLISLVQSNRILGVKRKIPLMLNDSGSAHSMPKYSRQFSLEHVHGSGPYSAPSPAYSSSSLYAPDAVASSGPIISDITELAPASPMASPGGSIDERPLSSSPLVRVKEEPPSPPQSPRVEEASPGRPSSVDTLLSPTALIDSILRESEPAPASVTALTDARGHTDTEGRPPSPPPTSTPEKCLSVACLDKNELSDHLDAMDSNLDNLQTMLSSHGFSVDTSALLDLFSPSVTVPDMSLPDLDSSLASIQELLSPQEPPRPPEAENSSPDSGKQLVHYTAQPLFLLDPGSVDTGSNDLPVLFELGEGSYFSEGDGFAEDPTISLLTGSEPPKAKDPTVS
# How it was run: as §1
# SPIC = target: T8, SPIC (Homo sapiens, UniProt Q8N5J4 1-248); conditions: protein: recombinant; tags: N-terminal GST; dsDNA, one strand shown
# T8 sequence: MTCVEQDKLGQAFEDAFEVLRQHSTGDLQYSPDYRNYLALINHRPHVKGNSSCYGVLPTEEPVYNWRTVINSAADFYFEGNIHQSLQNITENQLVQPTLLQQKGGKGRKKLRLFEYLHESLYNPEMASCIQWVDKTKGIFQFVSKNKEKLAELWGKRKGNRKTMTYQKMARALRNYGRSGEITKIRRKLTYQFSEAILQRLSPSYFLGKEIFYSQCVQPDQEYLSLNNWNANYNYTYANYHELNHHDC
# How it was run: as §1
# ELF4 = ELF4 (Homo sapiens, UniProt Q99607 1-663); conditions: protein: recombinant; tags: N-terminal GST; dsDNA, one strand shown
# Sequence of ELF4 (Q99607 whole entry): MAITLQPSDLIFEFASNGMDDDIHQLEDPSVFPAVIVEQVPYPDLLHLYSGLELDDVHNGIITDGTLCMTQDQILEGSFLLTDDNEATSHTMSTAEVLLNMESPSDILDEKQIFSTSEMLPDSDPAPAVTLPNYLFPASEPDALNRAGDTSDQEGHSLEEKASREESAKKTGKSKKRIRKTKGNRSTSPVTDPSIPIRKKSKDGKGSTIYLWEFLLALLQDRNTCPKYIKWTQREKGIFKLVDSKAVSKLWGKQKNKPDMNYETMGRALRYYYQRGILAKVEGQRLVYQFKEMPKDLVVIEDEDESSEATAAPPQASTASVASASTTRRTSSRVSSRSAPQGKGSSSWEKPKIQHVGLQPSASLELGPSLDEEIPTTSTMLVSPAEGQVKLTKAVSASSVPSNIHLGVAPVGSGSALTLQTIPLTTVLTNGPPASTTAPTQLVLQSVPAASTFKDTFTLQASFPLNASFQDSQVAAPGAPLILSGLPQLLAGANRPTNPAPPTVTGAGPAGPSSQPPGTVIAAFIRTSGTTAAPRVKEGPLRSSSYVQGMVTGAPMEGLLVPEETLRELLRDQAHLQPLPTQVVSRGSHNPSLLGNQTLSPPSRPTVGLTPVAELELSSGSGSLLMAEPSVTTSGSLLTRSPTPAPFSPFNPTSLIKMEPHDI
# How it was run: as §1
# ELK4 = target: T9, ELK4 (Homo sapiens, UniProt P28324-2 1-405); conditions: protein: recombinant; tags: N-terminal GST; dsDNA, one strand shown
# T9 sequence: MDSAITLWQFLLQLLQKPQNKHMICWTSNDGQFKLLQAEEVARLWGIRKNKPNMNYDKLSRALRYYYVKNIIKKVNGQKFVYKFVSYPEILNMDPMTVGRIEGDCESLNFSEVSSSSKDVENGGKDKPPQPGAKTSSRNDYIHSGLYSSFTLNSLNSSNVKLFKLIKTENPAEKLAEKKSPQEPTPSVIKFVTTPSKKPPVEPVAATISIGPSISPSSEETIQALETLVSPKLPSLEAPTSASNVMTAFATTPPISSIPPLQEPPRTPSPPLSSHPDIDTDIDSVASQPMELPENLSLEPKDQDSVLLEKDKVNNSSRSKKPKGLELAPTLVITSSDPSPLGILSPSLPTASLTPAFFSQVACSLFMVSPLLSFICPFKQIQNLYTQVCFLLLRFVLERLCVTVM
# How it was run: as §1
# ETV2 = target: T10, ETV2 (Homo sapiens, UniProt O00321 1-342); conditions: protein: recombinant; tags: N-terminal GST; dsDNA, one strand shown
# T10 sequence: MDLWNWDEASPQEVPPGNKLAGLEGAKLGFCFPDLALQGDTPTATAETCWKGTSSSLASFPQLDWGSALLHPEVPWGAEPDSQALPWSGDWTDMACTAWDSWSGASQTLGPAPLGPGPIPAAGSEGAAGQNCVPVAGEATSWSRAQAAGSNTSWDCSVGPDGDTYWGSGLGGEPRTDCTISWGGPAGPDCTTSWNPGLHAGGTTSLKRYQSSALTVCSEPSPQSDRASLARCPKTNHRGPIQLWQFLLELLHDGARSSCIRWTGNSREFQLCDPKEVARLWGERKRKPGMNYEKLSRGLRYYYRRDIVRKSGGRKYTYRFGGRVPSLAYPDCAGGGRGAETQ
# How it was run: as §1
# ELF3 = target: T11, ELF3 (Homo sapiens, UniProt P78545 1-371); conditions: protein: recombinant; tags: N-terminal GST; dsDNA, one strand shown
# T11 sequence: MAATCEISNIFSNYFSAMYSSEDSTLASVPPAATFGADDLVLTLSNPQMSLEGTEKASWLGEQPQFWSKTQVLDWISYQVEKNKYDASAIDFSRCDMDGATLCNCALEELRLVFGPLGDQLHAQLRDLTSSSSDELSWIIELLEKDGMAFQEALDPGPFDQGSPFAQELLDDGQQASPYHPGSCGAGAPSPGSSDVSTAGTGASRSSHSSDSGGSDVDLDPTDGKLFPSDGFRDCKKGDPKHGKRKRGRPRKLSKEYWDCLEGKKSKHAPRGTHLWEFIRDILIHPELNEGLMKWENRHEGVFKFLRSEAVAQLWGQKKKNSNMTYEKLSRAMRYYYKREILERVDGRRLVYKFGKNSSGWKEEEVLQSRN
# How it was run: as §1
# CRX = CRX (Homo sapiens, UniProt O43186 1-299); conditions: protein: recombinant; tags: N-terminal GST; dsDNA, one strand shown
# Sequence of CRX (O43186 whole entry): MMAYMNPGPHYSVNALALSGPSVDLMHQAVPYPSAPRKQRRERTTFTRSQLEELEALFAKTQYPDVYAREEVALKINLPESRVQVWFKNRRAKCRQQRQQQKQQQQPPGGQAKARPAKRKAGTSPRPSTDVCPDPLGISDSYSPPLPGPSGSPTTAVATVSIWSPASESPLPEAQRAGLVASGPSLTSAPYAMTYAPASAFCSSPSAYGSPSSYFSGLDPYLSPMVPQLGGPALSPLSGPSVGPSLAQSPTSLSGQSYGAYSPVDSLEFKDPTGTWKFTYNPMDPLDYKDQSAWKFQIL
# How it was run: as §1
# ETV1 = ETV1 (Homo sapiens, UniProt P50549 1-477); conditions: protein: recombinant; tags: N-terminal GST; dsDNA, one strand shown
# Sequence of ETV1 (P50549 whole entry): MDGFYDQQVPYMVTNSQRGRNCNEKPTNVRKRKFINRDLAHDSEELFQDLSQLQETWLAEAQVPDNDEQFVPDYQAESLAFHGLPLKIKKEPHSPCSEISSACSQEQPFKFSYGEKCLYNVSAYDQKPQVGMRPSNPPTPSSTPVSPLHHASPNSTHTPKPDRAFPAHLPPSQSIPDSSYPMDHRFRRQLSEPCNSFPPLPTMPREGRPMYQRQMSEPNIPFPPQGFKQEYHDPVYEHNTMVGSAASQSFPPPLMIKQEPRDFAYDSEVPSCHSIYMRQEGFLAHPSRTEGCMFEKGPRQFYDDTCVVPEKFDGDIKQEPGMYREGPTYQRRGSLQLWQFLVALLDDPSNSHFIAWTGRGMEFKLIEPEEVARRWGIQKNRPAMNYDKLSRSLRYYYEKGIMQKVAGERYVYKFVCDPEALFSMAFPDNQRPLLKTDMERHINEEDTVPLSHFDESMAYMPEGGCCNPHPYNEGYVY
# How it was run: as §1
sequence,measurement,setting,value
CATTTG,binding signal,FLI1,"1.23 fold enrichment (6-mer frequency, TF over GST control)"
same,binding signal,ELK1,"1.32 fold enrichment (6-mer frequency, TF over GST control)"
same,binding signal,GABPA,"1.28 fold enrichment (6-mer frequency, TF over GST control)"
same,binding signal,ERG,"1.21 fold enrichment (6-mer frequency, TF over GST control)"
same,binding signal,ELF1,"1.24 fold enrichment (6-mer frequency, TF over GST control)"
same,binding signal,EHF,"1.27 fold enrichment (6-mer frequency, TF over GST control)"
same,binding signal,SPI1,"1.29 fold enrichment (6-mer frequency, TF over GST control)"
same,binding signal,SPIB,"1.28 fold enrichment (6-mer frequency, TF over GST control)"
same,binding signal,ELK3,"1.2 fold enrichment (6-mer frequency, TF over GST control)"
same,binding signal,FEV,"1.21 fold enrichment (6-mer frequency, TF over GST control)"
same,binding signal,ETV5,"1.24 fold enrichment (6-mer frequency, TF over GST control)"
same,binding signal,HSF1,"1.13 fold enrichment (6-mer frequency, TF over GST control)"
same,binding signal,SPIC,"1.15 fold enrichment (6-mer frequency, TF over GST control)"
same,binding signal,ELF4,"1.26 fold enrichment (6-mer frequency, TF over GST control)"
same,binding signal,ELK4,"1.26 fold enrichment (6-mer frequency, TF over GST control)"
same,binding signal,ETV2,"1.29 fold enrichment (6-mer frequency, TF over GST control)"
same,binding signal,ELF3,"1.49 fold enrichment (6-mer frequency, TF over GST control)"
same,binding signal,CRX,"1.07 fold enrichment (6-mer frequency, TF over GST control)"
same,binding signal,ETV1,"1.32 fold enrichment (6-mer frequency, TF over GST control)"
